Consider 37 molecules from ChEMBL document CHEMBL3988442, “University of Dundee, Small-Polar-MMV Screening Library” (2021).

Experiment [1] concerns the target T1, Aspartate--tRNA(Asp/Asn) ligase (Mycobacterium tuberculosis (strain ATCC 25618 / H37Rv)) (UniProt P9WFW3). Note: in the data most compounds retested in dose-response had high values.
T1 sequence (whole entry): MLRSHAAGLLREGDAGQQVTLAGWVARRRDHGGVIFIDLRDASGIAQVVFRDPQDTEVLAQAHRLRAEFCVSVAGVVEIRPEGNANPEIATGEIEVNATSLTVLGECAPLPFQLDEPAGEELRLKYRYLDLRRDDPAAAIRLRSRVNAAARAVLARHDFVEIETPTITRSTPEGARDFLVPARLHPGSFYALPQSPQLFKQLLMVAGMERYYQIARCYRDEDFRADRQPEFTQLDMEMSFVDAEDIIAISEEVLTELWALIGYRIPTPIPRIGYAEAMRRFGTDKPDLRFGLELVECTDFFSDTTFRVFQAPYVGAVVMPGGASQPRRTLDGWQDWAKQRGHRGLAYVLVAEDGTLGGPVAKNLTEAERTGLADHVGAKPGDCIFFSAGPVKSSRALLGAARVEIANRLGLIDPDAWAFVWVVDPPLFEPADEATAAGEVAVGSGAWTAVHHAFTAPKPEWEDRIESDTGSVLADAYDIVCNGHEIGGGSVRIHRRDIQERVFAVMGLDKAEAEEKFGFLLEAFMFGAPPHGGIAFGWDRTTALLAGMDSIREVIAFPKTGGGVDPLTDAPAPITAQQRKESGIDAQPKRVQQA
As to the kind of experiment: Assay for Asp RNA synthetase-1 from Mycobacterium tuberculosis. The experiment is classed as functional. The note with it: 30 µM. On the set-up: scale not given: direction of the effect not stated beside the values.

Experiment [2] deals with Shiga toxin 2 (Escherichia coli O157:H7) (UniProt P09385+P09386). Description: E. coli 0.157:H7 Shiga Toxin SOP - stx2 screening assay. The experiment is classed as functional. Set-up: scale not given: direction of the effect not stated beside the values. The note with it: 30 µM.

Consider `CN(C)C(=O)CC1CC2(CCNCC2)c2cc(F)ccc21` (centres undefined), for which the figures for the Percent Effect in experiment [1] and in experiment [2] were 2.15% and 1.21%, respectively.

In the case of `CC(=O)N1CCCC1c1ccc(C(=O)N2CCOCC2)s1` (centres undefined), the results for the Percent Effect in experiment [1] and in experiment [2] were 2.33% and -18.8%, respectively.

Turning to `Cc1nn(C)c(C)c1C1CCCN1C(=O)CCNc1ncccn1` (centres undefined), the Percent Effect in experiment [1] was 6.63%; in experiment [2] it was 13.4%.

For `O=C(CC1CCCO1)NCc1ccccc1Cn1cncn1` (centres undefined), the values for the Percent Effect in experiment [1] and in experiment [2] were -3.17% and 31.5%, respectively.

Turning to `O=C(c1cccc(F)c1)N1CCN2C[C@H](OCc3cccnc3)C[C@H]2C1`, the Percent Effect is -1.22% in experiment [1] and -4.11% in experiment [2].

As for `NC(=O)C1(c2cnccn2)CCCN1Cc1cc2ccccc2o1` (centres undefined), the Percent Effect in experiment [1] turned out to be 3.17%; in experiment [2], 11.4%.

On to `COc1ccc(C(=O)N2CCCC2c2ccco2)cc1OC` (centres undefined), for which the Percent Effect in experiment [1] is -3.37%; in experiment [2], -11.3%.

On to `CN(Cc1nc(N)c2ccccc2n1)CC1CCCN1c1cccnn1` (centres undefined), for which the Percent Effect in experiment [1] was determined as 4.61%; in experiment [2], 24.7%.

Turning to `NCc1cn(-c2ccccc2C(=O)NCc2cccc(Cl)c2)cn1`, the Percent Effect in experiment [1] is -0.574%; in experiment [2], 40.7%.

Consider `O=C(CN1CCCCCCC1=O)NCc1ccccn1`, for which the Percent Effect in experiment [1] was -0.137%; in experiment [2], -35.3%.

Regarding `CS(=O)(=O)c1ccc(CNCC2CCN(CCO)CC2)cc1`, the results for the Percent Effect in experiment [1] and in experiment [2] were 9.49% and -31.9%, respectively.

In the case of `O=C(c1cc2c(s1)CCC2)N1CCCCC1Cn1cccn1` (centres undefined), the Percent Effect in experiment [1] came to 1.25%; in experiment [2], 11.1%.

`Cc1cc(C)n(C2CCCN(C(=O)COCC(F)(F)F)C2)n1` (centres undefined): the values for the Percent Effect in experiment [1] and in experiment [2] were -4.61% and -2.74%, respectively.

For `Cc1cc(CNc2cc(Cl)ccc2OCCS(C)(=O)=O)no1`, the Percent Effect is -2.26% in experiment [1] and -0.408% in experiment [2].

As for `Cc1[nH]/c(=N\C(=O)c2csc(NCC(C)C)n2)sc1C`, the values for the Percent Effect in experiment [1] and in experiment [2] were 0.43% and 12%, respectively.

As to `O=C1N(c2ccc(Br)cc2)Cc2nc(=O)[nH]n21`, the Percent Effect in experiment [1] is -4.79%; in experiment [2], -34.3%.

With `CCn1ncc2c1CCCC2NCC1=Cc2ccccc2OC1` (centres undefined), the results for the Percent Effect in experiment [1] and in experiment [2] were 4.82% and -23.2%, respectively.

Consider `CC(C)Oc1cccc(C(O)CNC(=O)CCc2ccncc2)c1` (centres undefined), for which the Percent Effect in experiment [1] was -1.28%; in experiment [2], -21.1%.

For the molecule `c1cnc(-c2nc(CN3CCCC(Cn4cncn4)C3)cs2)nc1` (centres undefined), the Percent Effect in experiment [1] is -1.55%; in experiment [2], 20.5%.

On to `OC(CNCCn1cccn1)c1ccc(F)c(F)c1` (centres undefined), for which the values for the Percent Effect in experiment [1] and in experiment [2] were -2.25% and -25.7%, respectively.

Consider `CNc1nc(CNC(=O)Nc2cccc(F)c2)cs1`, for which the Percent Effect in experiment [1] was -1.08%; in experiment [2], -9.25%.

As for `Cc1nc(C(C)(C)NC(=O)Nc2ccccc2)no1`, the figures for the Percent Effect in experiment [1] and in experiment [2] were 0.805% and -0.789%, respectively.

Take `Cc1ccc(CC2CCCN2CC(=O)NCc2ccccn2)cc1` (centres undefined): the Percent Effect was 0.629% in experiment [1] and -4.96% in experiment [2].

For the molecule `Cc1nc(CN2CCCC(NCCOCC(F)(F)F)C2)no1` (centres undefined), the Percent Effect in experiment [1] was -8.65%; in experiment [2], -8.56%.

Consider `Cc1ccsc1C(=O)N1CC(C(=O)N2CCOCC2)C2(CCOCC2)C1` (centres undefined), for which the Percent Effect in experiment [1] was 7.88%; in experiment [2], -8.92%.

Regarding `CC(C)c1nc(C2CCCN(C(=O)c3ccc4nccn4c3)C2)no1` (centres undefined), the Percent Effect was found to be 4.61% in experiment [1] and 29.2% in experiment [2].

Regarding `Cc1ncsc1CN1CC[C@H]2C(=O)N(c3ccccc3)CCO[C@H]2C1`, the Percent Effect is -1.84% in experiment [1] and 3.87% in experiment [2].

For the molecule `CCOCC(O)CN1CCN(C(=O)c2ccccc2Cl)CC1` (centres undefined), the Percent Effect in experiment [1] is -4.21%; in experiment [2], 24.8%.

For `CCOc1cc(C)nc(N2CCN(Cc3nccn3C)CC2)n1`, the Percent Effect in experiment [1] is -4.49%; in experiment [2] it was 5.04%.

On to `Cc1ncc(CNC(=O)N(C)C2CCN(c3ccccc3)C2=O)s1` (centres undefined), for which the Percent Effect in experiment [1] is -3.19%; in experiment [2], 24.6%.

For the molecule `COCCn1cc(C(=O)N2CCCC2c2cccc(F)c2)ccc1=O` (centres undefined), the Percent Effect in experiment [1] is 0.301%; in experiment [2], -4.86%.

In the case of `Cc1noc(C)c1CN1CC2(CCN(C(=O)c3c[nH]cn3)C2)CC1=O` (centres undefined), the Percent Effect in experiment [1] is 0.582%; in experiment [2] it was -14.1%.

Take `Fc1ccc(-c2nnc(CN3CCn4c(nnc4C4CC4)C3)o2)cc1`: the Percent Effect is 3.19% in experiment [1] and -26.1% in experiment [2].

For `Cc1[nH]ncc1CCCNC(=O)Nc1ccc(C#N)cc1`, the Percent Effect was 0.993% in experiment [1] and -61.3% in experiment [2].

In the case of `Cc1noc(C)c1CCC(=O)NC(C)c1nnc2n1CCC2` (centres undefined), the Percent Effect in experiment [1] is -0.635%; in experiment [2], -3.03%.

As to `CCn1cnnc1C1CCN(C(=O)c2ccc(Cl)s2)CC1`, the Percent Effect was -0.371% in experiment [1] and -7.76% in experiment [2].

`Cc1cccc(CS(=O)(=O)NCC(O)Cc2ccccc2)c1` (centres undefined): the results for the Percent Effect in experiment [1] and in experiment [2] were -8.39% and 0.958%, respectively.
